Results reported in PubChem BioAssay (NCI).
The panel holds about 83,000 compounds, 20% with a hit somewhere; the sample as a whole holds those more often.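 Note: values are percent growth. 100 is the growth of untreated cells, values between 100 and 0 indicate rising inhibition; between -100 and 0 indicates cell death.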 Activity calls are given as the source filed them. How the source made its calls: active means growth percent below 10; inactive means the rest.

Key:
Assay in all cases: NCI-60 one-dose screen, 48 h (100 = growth as untreated, 0 = no growth, -100 = all killed)
DU-145 prostate = conditions: 10 µM unless noted
K-562 leukemia = conditions: 10 µM unless noted
MALME-3M melanoma = conditions: 10 µM unless noted
MDA-MB-231 breast = conditions: 10 µM unless noted
RXF 393 renal = conditions: 10 µM unless noted
SF-268 CNS = conditions: 10 µM unless noted
SF-295 CNS = conditions: 10 µM unless noted
SF-539 CNS = conditions: 10 µM unless noted
UACC-257 melanoma = conditions: 10 µM unless noted
M14 melanoma = conditions: 10 µM unless noted
HCT-15 colon = conditions: 10 µM unless noted
SNB-19 CNS = conditions: 10 µM unless noted
U251 CNS = conditions: 10 µM unless noted
PC-3 prostate = conditions: 10 µM unless noted
SK-MEL-5 melanoma = conditions: 10 µM unless noted
UACC-62 melanoma = conditions: 10 µM unless noted
LOX IMVI melanoma = conditions: 10 µM unless noted
SK-MEL-28 melanoma = conditions: 10 µM unless noted
SNB-75 CNS = conditions: 10 µM
HT29 colon = conditions: 10 µM unless noted

Measured: growth

O=C(O)c1cn(C2CC2)c2cc(N3CCN(C(=O)/C=C/c4ccc(Cl)cc4)CC3)c(F)cc2c1=O
inactive: DU-145 prostate 84.4% | K-562 leukemia 74.2% | MALME-3M melanoma 84.6% | MDA-MB-231 breast 68.1% | RXF 393 renal 72% | SF-268 CNS 62.4% | SF-295 CNS 80.7% | SF-539 CNS 72.2% | UACC-257 melanoma 81.9% | M14 melanoma 82.8% | HCT-15 colon 51.6% | SNB-19 CNS 82.8% | U251 CNS 77.7% | PC-3 prostate 72.6% | SK-MEL-5 melanoma 64.8% | UACC-62 melanoma 61.7% | LOX IMVI melanoma 22% | SK-MEL-28 melanoma 66.5%

CN(C)CCCC(C#N)c1ccccc1 (centres undefined)
inactive: DU-145 prostate 122% | K-562 leukemia 99.1% | MALME-3M melanoma 131% | MDA-MB-231 breast 112% | RXF 393 renal 115% | SF-268 CNS 114% | SF-295 CNS 110% | UACC-257 melanoma 104% | M14 melanoma 104% | HCT-15 colon 103% | SNB-75 CNS 88.5% | SNB-19 CNS 103% | U251 CNS 105% | PC-3 prostate 99.1% | SK-MEL-5 melanoma 108% | UACC-62 melanoma 102% | LOX IMVI melanoma 103% | SK-MEL-28 melanoma 119%

COc1cc2c(cc1OCCCN1CCN(CCCn3c4ccccc4c4ccccc43)CC1)N=C[C@@H]1CCCN1C2=O
active: DU-145 prostate -85.9% | K-562 leukemia -50.1% | MALME-3M melanoma -82.5% | MDA-MB-231 breast -69.3% | RXF 393 renal -78.3% | SF-268 CNS -87.8% | SF-295 CNS -92.3% | SF-539 CNS -91.3% | UACC-257 melanoma -70.3% | HT29 colon -17.2% | SNB-75 CNS -98.9% | SNB-19 CNS -49.8% | U251 CNS -99.1% | PC-3 prostate -64.7% | SK-MEL-5 melanoma -100% | UACC-62 melanoma -87.3% | LOX IMVI melanoma -91.2% | SK-MEL-28 melanoma -98.3%

C/C(=N/NC(=S)Nc1ccccc1)c1nc2ccc(Cl)cc2[nH]1
active: DU-145 prostate -99.1% | K-562 leukemia -9.4% | MALME-3M melanoma -74% | MDA-MB-231 breast -21.4% | RXF 393 renal -91.5% | SF-268 CNS -89.6% | SF-295 CNS -58.6% | SF-539 CNS -72.1% | UACC-257 melanoma -94.9% | HCT-15 colon 0.555% | HT29 colon -88.5% | SNB-75 CNS -75.5% | SNB-19 CNS -33.7% | U251 CNS -44.2% | SK-MEL-5 melanoma -97.3% | UACC-62 melanoma -72.6% | LOX IMVI melanoma -75.8% | SK-MEL-28 melanoma -96.6%

CCCOC(=O)n1cccc1
inactive: DU-145 prostate 108% | K-562 leukemia 115% | MALME-3M melanoma 147% | MDA-MB-231 breast 99% | RXF 393 renal 102% | SF-268 CNS 98.4% | SF-295 CNS 122% | UACC-257 melanoma 102% | M14 melanoma 101% | HCT-15 colon 107% | SNB-75 CNS 75.4% | SNB-19 CNS 100% | U251 CNS 107% | PC-3 prostate 91.6% | SK-MEL-5 melanoma 109% | UACC-62 melanoma 91.5% | LOX IMVI melanoma 89.8% | SK-MEL-28 melanoma 116%

O=c1[nH]c(NCc2ccccc2)nc2nc(Nc3ccc(NC(=S)Nc4ccccc4)cc3)nc(-c3ccc(O)cc3O)c12
inactive: DU-145 prostate 116% | K-562 leukemia 63.3% | MALME-3M melanoma 103% | MDA-MB-231 breast 90.2% | RXF 393 renal 81.4% | SF-268 CNS 96% | SF-295 CNS 147% | SF-539 CNS 108% | UACC-257 melanoma 39.7% | HCT-15 colon 105% | HT29 colon 125% | SNB-75 CNS 91.7% | SNB-19 CNS 91.9% | U251 CNS 87.8% | SK-MEL-5 melanoma 113% | UACC-62 melanoma 83% | LOX IMVI melanoma 101% | SK-MEL-28 melanoma 91.5%

CCCCCCCCCCCCCCCCNC(=O)OC(C)C
inactive: MALME-3M melanoma 81.2% | MDA-MB-231 breast 23.8% | RXF 393 renal 80.1% | SF-268 CNS 64.9% | SF-295 CNS 20.8% | UACC-257 melanoma 95.8% | M14 melanoma 35.7% | HCT-15 colon 55.9% | SNB-75 CNS 64% | SNB-19 CNS 95.5% | U251 CNS 14.1% | SK-MEL-5 melanoma 91% | UACC-62 melanoma 81.7% | SK-MEL-28 melanoma 95.9%
active: DU-145 prostate -23.3% | K-562 leukemia 8% | PC-3 prostate -16.9% | LOX IMVI melanoma -2.25%

O=c1cc(Cc2ccc([N+](=O)[O-])cc2)[nH]c(=O)[nH]1
inactive: DU-145 prostate 119% | K-562 leukemia 111% | MALME-3M melanoma 99.9% | MDA-MB-231 breast 110% | RXF 393 renal 109% | SF-268 CNS 106% | SF-295 CNS 122% | UACC-257 melanoma 109% | M14 melanoma 104% | HCT-15 colon 96.6% | SNB-75 CNS 94.4% | SNB-19 CNS 97% | U251 CNS 103% | PC-3 prostate 92.6% | SK-MEL-5 melanoma 109% | UACC-62 melanoma 99.9% | LOX IMVI melanoma 103% | SK-MEL-28 melanoma 114%
